A short description of experiment [1]: stimulators of nuclear beta-catenin in C2C12, primary screen, imaging, WNT3A-conditioned medium, mouse C2C12, NPC library (AID 1117326; in the data active = nuclear beta-catenin stimulation mostly above about 4.2%, no sharp cut-off; inactive = mostly below about 10%; also: reference of the scale not given here). The conditions noted are these: stronger effect = higher value.
Experiment [2] can be described thus: stimulators of insulin release from INS-1E, primary screen, cell-based, 5 mM glucose, NPC library (AID 1117329;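 active = compound raises insulin release from rat beta cells at 5 mM glucose, no numeric limit stated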; also: reference of the scale not given here). To be noted: rat INS-1E insulin secretion, at 10 µM, stronger effect = higher value.
Experiment [3] is described as follows: growth inhibition of GSK3B-pretreated HCT116 cells – cell-based, CellTiter-Glo, 0.2 to 20 µM (AID 1117336;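 active = compounds lowering colon cancer cell viability after pretreatment blocking the GSK3B kinase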). To be noted: HCT116 viability after GSK3B inhibitor, at 20 µM, stronger effect = higher value. For orientation: ATP-based viability assays read luminescence as a measure of living cells.
Experiment [4] is described as follows: inhibition of endothelial tube formation, primary screen, imaging, VEGF stimulated, CD31 staining, tube area, NPC library (AID 1117340). The conditions noted are these: VEGF-stimulated ADSC/ECFC co-culture, at 10 µM, stronger effect = higher value.
Experiment [5] can be described thus: glucagon-like peptide 1 release enhancers, primary assay, NCI-H716 cell line, NPC library (AID 1117341;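 active = compound raises GLP1 secretion from the human gut endocrine cells, with no numeric limit stated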; also: reference of the scale not given here). To be noted: NCI-H716 cells, at 10 µM, stronger effect = higher value.
A short description of experiment [6]: HCT116 colon cancer cell growth inhibition, primary screen, CellTiter-Glo luminescence, NPC library (AID 1117342;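 active = compounds that lower survival of HCT116 colon cancer cells in the luminescence readout, no numeric limit stated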). To be noted: at 20 µM (top of the series).
A short description of experiment [7]: CellTiter-Glo luminescent readout of SW480 viability loss, NPC library primary (AID 1117343;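 active = compounds that lower viability of the colon cancer cells in the luminescence readout, with no numeric limit stated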). The conditions noted are these: CellTiter-Glo luminescence; at 20 µM (top of the series).
Experiment [8] in a line: decreased DLD-1 cellular survival, CellTiter-Glo luminescent readout, NPC compound collection, primary HTS (AID 1117346;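 active = compounds that lower survival of DLD-1 colon cancer cells in the luminescence readout, no cutoff given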). To be noted: DLD-1 viability, CellTiter-Glo luminescence; at 20 µM (top of the series).

The results in this text go back to PubChem BioAssay.

The source made the active and inactive calls.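 The calls were made as follows, unless noted: active = compound that reduces growth-factor-driven endothelial tube area in a mixed cell culture, no cutoff stated; inactive = the rest.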

Regarding `CC(C)C[C@H](NC(=O)CNC(=O)[C@H](Cc1ccc(O)cc1)NC(=O)[C@H](CO)NC(=O)[C@H](Cc1c[nH]c2ccccc12)NC(=O)[C@H](Cc1cnc[nH]1)NC(=O)[C@@H]1CCC(=O)N1)C(=O)N[C@@H](CCCN=C(N)N)C(=O)N1CCC[C@H]1C(=O)NCC(N)=O` (stereo in doubt), the nuclear beta-catenin stimulation is -1% (inactive) in experiment [1] (at 10 µM) and -0.5% in experiment [1] (stimulation, at 2 µM). In experiment [2], the insulin secretion stimulation was -0.4% (inactive). For the same compound, the viability decrease in experiment [3] is 0.3% (inactive). For the same compound, the tube area decrease in experiment [4] is 19.8% (inactive). For the same compound, the GLP1 secretion stimulation in experiment [5] was 6% (inactive). Besides, the inhibition of viability in experiment [6] is 6.7% (active). Also, the viability decrease (inhibition) is 11.3% (inactive) in experiment [7] and -1.2% (inactive) in experiment [8].
For the compound `c1ccc(OCc2ccc(CCCN3CCOCC3)cc2)cc1`, the nuclear beta-catenin stimulation in experiment [1] (at 10 µM) is -1% (inactive); in experiment [1] (stimulation, at 2 µM), 0.3%. Besides, the insulin secretion stimulation in experiment [2] is 4.5% (inactive). The viability decrease in experiment [3] is 32.1% (inactive). Further, in experiment [4], the tube area decrease was 14% (inactive). Besides, the GLP1 secretion stimulation in experiment [5] was -0.1% (inactive). Also, in experiment [6], the inhibition of viability was 54.5% (active). Further, the viability decrease (inhibition) is 34.7% (active) in experiment [7] and 19.4% (inactive) in experiment [8].
As to `O=C(OCc1ccccc1)c1ccc(O)cc1`, the nuclear beta-catenin stimulation in experiment [1] (at 10 µM) is 4.1% (inactive); in experiment [1] (stimulation, at 2 µM), -0.1%. For the same compound, the insulin secretion stimulation in experiment [2] was 0.1% (inactive). The viability decrease in experiment [3] is -24.5% (inactive). Further, the tube area decrease in experiment [4] was -8.2% (inactive). In experiment [5], the GLP1 secretion stimulation was 0.1% (inactive). In addition, the inhibition of viability in experiment [6] was 16.1% (inactive). For the same compound, the viability decrease (inhibition) was 12.9% (inactive) in experiment [7] and 14.4% (inactive) in experiment [8].
In the case of `CCOc1cc(OCC)c(C(=O)CCC(=O)O)cc1OCC`, the nuclear beta-catenin stimulation in experiment [1] (at 10 µM) was -1.4% (inactive); in experiment [1] (stimulation, at 2 µM), 0.2%. Moreover, in experiment [2], the insulin secretion stimulation is 0.5% (inactive). For the same compound, in experiment [3], the viability decrease is -11.3% (inactive). The tube area decrease in experiment [4] is 3.4% (inactive). The GLP1 secretion stimulation in experiment [5] was -1.3% (inactive). Besides, the inhibition of viability in experiment [6] is 11.4% (inactive). For the same compound, the viability decrease (inhibition) was 0.4% (inactive) in experiment [7] and 3.7% (inactive) in experiment [8].
For `CCNC(=O)NCCCOc1cccc(CN2CCCCC2)c1`, the nuclear beta-catenin stimulation in experiment [1] (at 10 µM) was -0.4% (inactive); in experiment [1] (stimulation, at 2 µM) it was -1.5%. In addition, the insulin secretion stimulation in experiment [2] was 4.7% (inactive). For the same compound, the viability decrease in experiment [3] was 1.2% (inactive). The tube area decrease in experiment [4] was 0.6% (inactive). For the same compound, the GLP1 secretion stimulation in experiment [5] is -0.5% (inactive). Moreover, the inhibition of viability in experiment [6] is 5% (inactive). Also, the viability decrease (inhibition) in experiment [7] was -19.1% (inactive); in experiment [8] it was -12.6% (inactive).
Consider `CN[C@@H]1[C@H](O)[C@H](O[C@@H]2[C@H](O)[C@@H](O[C@H]3O[C@H]([C@@H](C)NC)CC[C@H]3N)[C@@H](N)C[C@H]2N)OC[C@]1(C)O`, for which the nuclear beta-catenin stimulation was -0.1% (inactive) in experiment [1] (at 10 µM) and -0.4% in experiment [1] (stimulation, at 2 µM). Besides, the insulin secretion stimulation in experiment [2] is 1.1% (inactive). Also, in experiment [3], the viability decrease was 7.9% (inactive). Besides, the tube area decrease in experiment [4] was 0.9% (inactive). Also, the GLP1 secretion stimulation in experiment [5] is 2.8% (inactive). Besides, in experiment [6], the inhibition of viability was 6.73% (inactive). The viability decrease (inhibition) was 29.9% (inactive) in experiment [7] and -5.6% (inactive) in experiment [8].
Turning to `N[C@H](C(=O)O)c1ccc(O)cc1`, the nuclear beta-catenin stimulation in experiment [1] (at 10 µM) is 2.5% (inactive); in experiment [1] (stimulation, at 2 µM), 3.1%. Also, the insulin secretion stimulation in experiment [2] is 5.2% (inactive). For the same compound, the viability decrease in experiment [3] was -0.7% (inactive). Further, the tube area decrease in experiment [4] is -7.9% (inactive). Further, the GLP1 secretion stimulation in experiment [5] is -2.9% (inactive). Also, in experiment [6], the inhibition of viability was 6% (inactive). For the same compound, the viability decrease (inhibition) in experiment [7] was 13.1% (inactive); in experiment [8] it was -2.7% (inactive).
On to `N[C@H]1CN(c2c(F)cc3c(=O)c(C(=O)O)cn(C4C[C@@H]4F)c3c2Cl)CC12CC2` (some centres undefined), for which the nuclear beta-catenin stimulation in experiment [1] (at 10 µM) was 0.1% (inactive); in experiment [1] (stimulation, at 2 µM), 1.9%. In experiment [2], the insulin secretion stimulation is 0.95% (inactive). In addition, in experiment [3], the viability decrease is 40.5% (inactive). Also, in experiment [4], the tube area decrease is -10.7% (inactive). In addition, the GLP1 secretion stimulation in experiment [5] was -1.5% (inactive). Besides, in experiment [6], the inhibition of viability was 34.3% (inactive). For the same compound, the viability decrease (inhibition) is 54.7% (active) in experiment [7] and -9.6% (inactive) in experiment [8].
Take `C=C(C)C(=O)OCC(O)CO` (centres undefined): the nuclear beta-catenin stimulation was 7.5% (inactive) in experiment [1] (at 10 µM) and 28.1% in experiment [1] (stimulation, at 2 µM). In addition, the insulin secretion stimulation in experiment [2] was 2.7% (inactive). The viability decrease in experiment [3] was 3% (inactive). The tube area decrease in experiment [4] was -13.7% (inactive). Moreover, the GLP1 secretion stimulation in experiment [5] was -1.4% (inactive). Also, the inhibition of viability in experiment [6] was 1.9% (inactive). For the same compound, the values for the viability decrease (inhibition) in experiment [7] and in experiment [8] were -10.3% (inactive) and 20.3% (inactive), respectively.
Regarding `CO/N=C(/C(=O)N[C@@H]1C(=O)N2C(C(=O)O)=C(Cn3nnc(C)n3)CS[C@H]12)c1csc(N)n1`, the nuclear beta-catenin stimulation in experiment [1] (at 10 µM) is -0.1% (inactive); in experiment [1] (stimulation, at 2 µM), -1%. Also, in experiment [2], the insulin secretion stimulation is 3.2% (inactive). The viability decrease in experiment [3] was 2.9% (inactive). Also, the tube area decrease in experiment [4] is 13.4% (inactive). Besides, in experiment [5], the GLP1 secretion stimulation was 0.9% (inactive). Further, the inhibition of viability in experiment [6] was -1.5% (inactive). Further, the viability decrease (inhibition) in experiment [7] is 10.8% (inactive); in experiment [8], 1% (inactive).
As to `CN1CCC(N(Cc2cccs2)c2ccccc2)CC1`, the nuclear beta-catenin stimulation was -0.3% (inactive) in experiment [1] (at 10 µM) and 5.8% in experiment [1] (stimulation, at 2 µM). Further, the insulin secretion stimulation in experiment [2] is 26.2% (active). In addition, the viability decrease in experiment [3] is 53.9% (active). The tube area decrease in experiment [4] is -3.7% (inactive). The GLP1 secretion stimulation in experiment [5] is 10% (inactive). Besides, the inhibition of viability in experiment [6] is 49.3% (inactive). Also, the results for the viability decrease (inhibition) in experiment [7] and in experiment [8] were 72.8% (active) and 13.1% (inactive), respectively.
For the compound `CCCCCCCCOc1ccc(C(=O)c2ccccc2)c(O)c1`, the nuclear beta-catenin stimulation in experiment [1] (at 10 µM) is 1% (inactive); in experiment [1] (stimulation, at 2 µM), 0.6%. The insulin secretion stimulation in experiment [2] is -2.1% (inactive). Further, the viability decrease in experiment [3] is -6.85% (inactive). Moreover, the tube area decrease in experiment [4] was -7.2% (inactive). The GLP1 secretion stimulation in experiment [5] is 0.4% (inactive). For the same compound, in experiment [6], the inhibition of viability was -7.5% (inactive). The viability decrease (inhibition) in experiment [7] is -0.5% (inactive); in experiment [8] it was 6.1% (inactive).
For `CC(C)CCCC(C)CCCC(C)CCCCC(C)CCCC(C)CCCC(C)C` (centres undefined), the nuclear beta-catenin stimulation is -1.2% (inactive) in experiment [1] (at 10 µM) and -0.8% in experiment [1] (stimulation, at 2 µM). Besides, the insulin secretion stimulation in experiment [2] is -1.6% (inactive). Moreover, the viability decrease in experiment [3] was -26.9% (inactive). Moreover, the tube area decrease in experiment [4] is 4.8% (inactive). Moreover, the GLP1 secretion stimulation in experiment [5] was -2.5% (inactive). The inhibition of viability in experiment [6] was -10.1% (inactive). Also, the viability decrease (inhibition) in experiment [7] is 22.4% (inactive); in experiment [8] it was -26.5% (inactive).
`NC(=O)C[C@H](N)C(=O)O`: the nuclear beta-catenin stimulation in experiment [1] (at 10 µM) is 3% (inactive); in experiment [1] (stimulation, at 2 µM) it was 1.1%. Also, in experiment [2], the insulin secretion stimulation is -1.3% (inactive). Further, the viability decrease in experiment [3] was -1% (inactive). For the same compound, the tube area decrease in experiment [4] was -19.4% (inactive). In addition, in experiment [5], the GLP1 secretion stimulation was 2.4% (inactive). Further, the inhibition of viability in experiment [6] is 0.3% (inactive). The viability decrease (inhibition) is 0.2% (inactive) in experiment [7] and 5.4% (inactive) in experiment [8].
On to `O=c1[nH]c2ccccc2c(=O)n1CCCl`, for which the nuclear beta-catenin stimulation in experiment [1] (at 10 µM) was 3.3% (inactive); in experiment [1] (stimulation, at 2 µM), 1.4%. Further, in experiment [2], the insulin secretion stimulation was 1.3% (inactive). Moreover, the viability decrease in experiment [3] was 41.6% (inactive). For the same compound, the tube area decrease in experiment [4] is -18.9% (inactive). In addition, the GLP1 secretion stimulation in experiment [5] is 2.8% (inactive). Also, in experiment [6], the inhibition of viability is 30.4% (inactive). The viability decrease (inhibition) in experiment [7] is 50.6% (active); in experiment [8], 20.2% (inactive).
For `CCCCCCCCC=CCCCCCCCC(=O)NCCOC(=O)CC(C(=O)O)S(=O)(=O)O` (centres undefined), the nuclear beta-catenin stimulation is 0.3% (inactive) in experiment [1] (at 10 µM) and -0.7% in experiment [1] (stimulation, at 2 µM). Also, the insulin secretion stimulation in experiment [2] is 0.8% (inactive). In addition, the viability decrease in experiment [3] was 36.1% (active). Moreover, in experiment [4], the tube area decrease is 22.7% (inactive). The GLP1 secretion stimulation in experiment [5] was -1% (inactive). Besides, in experiment [6], the inhibition of viability was 17.1% (inactive). Besides, the viability decrease (inhibition) in experiment [7] is 63.4% (active); in experiment [8], 81.6% (active).
